Measurements from PubChem BioAssay AID623870 (Broad Institute, 2012).
The whole screen tested about 390,000 compounds, of which about 2,600 (0.67%) were called active. Many of the other results were omitted from the sample, so actives are more common in it than they were. Unmarked numbers belong to inactive results.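 The calls were made as follows: active = mean inhibition of replicates at least 50% and at least half of replicates each reaching 50%; inconclusive = half or more replicates reach 50% but mean below 50%; inactive = the rest.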

Target: Transforming acidic coiled-coil-containing protein 3 (Homo sapiens) (UniProt Q9Y6A5)
Experiment: inhibitors of ARNT PAS-B binding to TACC3 – biochemical, AlphaScreen, single concentration, primary screen (AID 623870);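 also: 0% = complete ARNT plus TACC3 wells and 100% = ARNT alone without TACC3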
Details: AlphaScreen His-ARNT PAS-B/GST-TACC3 binding, luminescence; at 9.99 µM; stronger effect = higher value; TACC3 fragment carries E629A point mutation

Which inhibition does the source give for `O=C(C[C@@H]1C=C[C@@H](NC(=O)c2ccccc2)[C@H](CO)O1)NCCc1ccncc1` here?
The inhibition was -9.84%.

How did the inhibition turn out when `O=C(C[C@@H]1CC[C@@H]2[C@H](COC[C@@H](O)CN2Cc2ccc(Cl)cc2)O1)NCc1ccccc1Cl` was run?
Its inhibition is 1.65%.

Which inhibition does the source give for `O=C(O)c1ccc2c3c(cccc13)C(=O)N(OS(=O)(=O)c1ccccc1)C2=O` here?
Its inhibition is 67.5% (active).

`COc1ccc(C)cc1NC(=O)CSc1nnc2ccc(-c3ccccn3)nn12` was tested. Which inhibition did it give?
The inhibition was 12.1%.

Which inhibition does the source give for `CN1[C@@H]2c3ccc(-c4cccc(F)c4)c(=O)n3C[C@@H]2[C@@H](CO)[C@@H]1C(=O)NC1CCC1` here?
The inhibition was -9.74%.

`C[C@@H]1CN([C@H](C)CO)C(=O)c2cc(NC(=O)Cc3cn(C)c4ccccc34)ccc2O[C@@H]1CN(C)S(=O)(=O)c1cccs1` was tested. Which inhibition did it give?
The inhibition was -11.1%.

With `CC[C@@H](C)[C@H](NC(=O)CCc1c(C)c2cc3c4c(oc3c(C)c2oc1=O)CCCC4)C(=O)O` as the compound, how does the inhibition read?
Its inhibition is -0.229%.

`C[C@@H]1CN([C@H](C)CO)C(=O)c2cc(C#CCN(C)C)cnc2O[C@@H]1CN(C)C(=O)Cc1cccnc1` was tested. Which inhibition did it give?
The inhibition was -0.97%.

For `COc1ccc(Nc2ncc(C(=O)N3CCN(c4ccccc4OC)CC3)c3ccccc23)cc1`, which inhibition is on record?
Its inhibition is 1.33%.

Which inhibition does the source give for `Cc1c(NC(=O)C(=O)N/N=C/c2cccs2)c(=O)n(-c2ccccc2)n1C` here?
The inhibition was 4.89%.

How did the inhibition turn out when `Cc1ccccc1Nc1nc(N)nc(CN2CCN(c3ccccn3)CC2)n1` was run?
The inhibition was 86% (active).

How did the inhibition turn out when `CNC(=O)C[C@H]1CC[C@H]2[C@H](COc3ccc(NC(=O)c4cc(C)on4)cc3C(=O)N2C)O1` was run?
The inhibition was 8.66% (active).

`CCCC(=O)Nc1ccc2c(c1)OC[C@H](C)N(CCC)C[C@@H](C)[C@@H](OC)CN(C)C2=O` was tested. Which inhibition did it give?
Its inhibition is 1.16%.

For `Cc1ccc(S(=O)(=O)Nc2ccc3c(c2)CC(=O)N([C@@H](C)CO)C[C@@H](C)[C@@H](CN(C)S(=O)(=O)c2ccccc2)O3)cc1`, which inhibition is on record?
The inhibition was -1.52%.

How did the inhibition turn out when `CN(c1ccc(C(=O)N2CCc3ccccc3C2)cc1)S(C)(=O)=O` was run?
The inhibition was 54% (active).

For `Cn1c(=NC(=O)c2ccco2)sc2cccc(F)c21`, which inhibition is on record?
The inhibition was -2.41%.

Which inhibition does the source give for `CCNC(=O)C[C@H]1CC[C@@H](NC(=O)C2CCOCC2)[C@@H](CO)O1` here?
The inhibition was -5.26%.

With `COc1cc(NC(=O)CSc2ccc(-c3cccnc3)nn2)cc(OC)c1` as the compound, how does the inhibition read?
Its inhibition is -3.2%.

For `C[C@@H]1CN([C@H](C)CO)C(=O)Cc2cc(NC(=O)Nc3cccc4ccccc34)ccc2O[C@@H]1CN(C)Cc1ccc(C(=O)O)cc1`, which inhibition is on record?
Its inhibition is -8.02% (active).

With `O=C1c2cccc3cccc(c23)C(=O)N1CCCCCc1n[nH]c(=S)o1` as the compound, how does the inhibition read?
The inhibition was 28.3% (active).

Which inhibition does the source give for `C[C@H]1CN([C@@H](C)CO)C(=O)c2cccc(NC(=O)Nc3ccccc3)c2O[C@H]1CN(C)Cc1ccc(C(F)(F)F)cc1` here?
Its inhibition is 7.66%.

For `C[C@H](CO)N1C[C@H](C)[C@@H](CN(C)C)OCCCC[C@H](C)Oc2ccc(NC(=O)C3CCCCC3)cc2C1=O`, which inhibition is on record?
Its inhibition is -2.97%.

With `O=C(c1cccs1)N(C(=O)c1cccs1)c1ccccn1` as the compound, how does the inhibition read?
The inhibition was 0.575%.

`O=C(OCC(=O)c1cccs1)c1ccc([N+](=O)[O-])o1` was tested. Which inhibition did it give?
Its inhibition is -2.19%.

How did the inhibition turn out when `Cc1cc(C(=O)N/N=C/c2cc([N+](=O)[O-])cc(C)c2O)n[nH]1` was run?
Its inhibition is 64.3% (active).

With `COc1ccc(S(=O)(=O)N(C)C[C@@H]2Oc3ncc(C#Cc4ccc(F)cc4)cc3C(=O)N([C@H](C)CO)C[C@@H]2C)cc1` as the compound, how does the inhibition read?
Its inhibition is -1.03%.

Which inhibition does the source give for `O=C(NCCCc1ccccc1)C(=O)NCC1OCCN1S(=O)(=O)c1ccccc1` (centres undefined) here?
Its inhibition is 0.478%.

For `Cc1oc2c(C)c3oc(=O)c(CC(=O)N[C@@H](CC(C)C)C(=O)N[C@@H](Cc4ccccc4)C(=O)O)c(C)c3cc2c1C`, which inhibition is on record?
Its inhibition is 2.61%.

`C/C(=N/N1CCN(Cc2cccc3ccccc23)CC1)c1cccnc1` was tested. Which inhibition did it give?
The inhibition was 3.31%.

Which inhibition does the source give for `O=C([C@H]1[C@H](CO)[C@H]2Cn3c(ccc(-c4ccccc4)c3=O)[C@@H]1N2Cc1cccnc1)N1CCOCC1` here?
Its inhibition is 42.2%.

With `COc1ccc(S(=O)(=O)N2CCOCC2)c(C)c1C` as the compound, how does the inhibition read?
Its inhibition is -0.167%.

Which inhibition does the source give for `Cc1cccc(NC(=O)C(C)N2C(=O)C3C4CC(C(Br)C4Br)C3C2=O)c1` (centres undefined) here?
The inhibition was 5.02%.

With `O=C(C[C@H]1CC[C@H]2[C@@H](COC[C@@H](O)CN2Cc2ccccc2F)O1)NCc1ccccc1F` as the compound, how does the inhibition read?
Its inhibition is -10%.

How did the inhibition turn out when `O=C(CN1C(=O)COc2ccc(Cl)cc21)Nc1ccc(N2CCOCC2)cc1` was run?
Its inhibition is 2.76%.

`COc1ccccc1-c1cccc(-c2nc(C(=O)N3CCN(C)CC3)cc3c2[C@H](CCO)N([S@@](=O)C(C)(C)C)C3)c1` was tested. Which inhibition did it give?
The inhibition was 51.3% (active).

For `CCCN(C)C[C@@H]1OCCCC[C@@H](C)Oc2ccc(NS(=O)(=O)c3c(C)noc3C)cc2C(=O)N([C@H](C)CO)C[C@@H]1C`, which inhibition is on record?
Its inhibition is -10.1%.

For `C[C@@H]1CN([C@H](C)CO)C(=O)Cc2cc(NC(=O)Nc3cccc4ccccc34)ccc2O[C@@H]1CN(C)Cc1ccc(C(F)(F)F)cc1`, which inhibition is on record?
The inhibition was 0.147%.

With `Cc1ccnc(NS(=O)(=O)c2ccc(NC(=O)c3ccc(S(=O)(=O)N4CCOCC4)cc3)cc2)n1` as the compound, how does the inhibition read?
The inhibition was -1.47%.

Which inhibition does the source give for `O=C(COc1ccccc1F)Nc1nc(-c2ccccn2)cs1` here?
The inhibition was 69.7% (active).

For `C[C@@H]1CN([C@H](C)CO)C(=O)c2cc(NC(=O)Nc3ccc4c(c3)OCO4)ccc2O[C@@H]1CN(C)C(=O)Nc1ccc(F)cc1`, which inhibition is on record?
The inhibition was 14%.

For `C/C(=N/NC(=O)CSc1ccccn1)c1ccc([N+](=O)[O-])cc1`, which inhibition is on record?
Its inhibition is -1.61%.

How did the inhibition turn out when `CN(C)C(=O)c1cccc(-c2ccc3c(c2)[C@H]2[C@H](CCN2S(=O)(=O)c2cn(C)cn2)[C@@H](CO)N3)c1` was run?
The inhibition was 0.583%.

How did the inhibition turn out when `COCC(=O)Nc1ccc2c(c1)[C@@H]1C[C@H](CC(=O)NCc3ccc(Cl)cc3)O[C@H](CO)[C@@H]1O2` was run?
The inhibition was -8.13%.

With `COc1ccc(C(=O)Nc2ccc3c(c2)C(=O)N(C)C[C@@H](OC)[C@H](C)CN(C(C)=O)[C@@H](C)CO3)cc1` as the compound, how does the inhibition read?
The inhibition was -6.1%.
